# Results filed as inconclusive are left out. Calls of active or inactive are those of the source. Calls follow the shape of the dose curve; as a rule, active = well fitted cell-killing curve with a large enough effect in the repeat runs; inconclusive = weak or mixed curves; inactive = no such curve, though single readings can be large or run the other way.
# Test: qHTS assay for identifying genotoxic compounds that show differential cytotoxicity against isogenic chicken DT40 cell lines with known DNA damage response pathways - Rad54/Ku70 mutant cell line (AID 743015); also: nearly all actives have a fitted effect of over 60% in size
# Details: DT40 Rad54/Ku70 mutant viability, CellTiter-Glo, 40 h; series mostly up to 66.8 µM; activity change, negative = cytotoxicity: at the top concentration
# % is scaled to controls: 0 for no effect and ±100 for the full control effect; potency is read from the fitted curve at half-maximal effect.
Structure (SMILES),Potency,"activity change, negative = cytotoxicity"
CC/C=C\C/C=C\C/C=C\CCCCCCCC(=O)OCC,70.1 µM (active),
c1ccc(CCCc2ccncc2)cc1,,-8.25% (inactive)
Cc1ccc2c(c1[N+](=O)[O-])C(=O)c1ccccc1C2=O,30 µM (active),
CC(=O)NCCO,,11% (inactive)
O=C1c2ccccc2C(=O)c2c(O)ccc(O)c21,7.7 µM (active),
COc1cc(S(=O)(=O)Nc2ccccc2)c(OC)cc1N,,-28.7% (inactive)
COC(=O)c1sccc1S(N)(=O)=O,,14.5% (inactive)
O[C@@H](CNC[C@H](O)[C@H]1CCc2cc(F)ccc2O1)[C@@H]1CCc2cc(F)ccc2O1,11.9 µM (active),
CCN(Cc1cccc(S(=O)(=O)O)c1)c1ccc(C(=C2C=CC(=[N+](CC)Cc3cccc(S(=O)(=O)O)c3)C=C2)c2ccc(O)cc2S(=O)(=O)[O-])cc1,11.7 µM (active),
CC(C)C(O)C(C)(C)CO (stereo unspecified),,-2.63% [at 95.1 µM] (inactive)
COC(=O)C1=C(C)NC(C)=C(C(=O)OC(C)(C)CN(C)CCC(c2ccccc2)c2ccccc2)C1c1cccc([N+](=O)[O-])c1 (stereo unspecified),9.44 µM (active),
CCN(Cc1cccc(S(=O)(=O)O)c1)c1ccc(C(=C2C=CC(=[N+](CC)Cc3cccc(S(=O)(=O)O)c3)C=C2)c2ccccc2S(=O)(=O)[O-])cc1,15.4 µM (active),
CCCCCCC(O)CCCCCCCCCCC(=O)OC (stereo unspecified),68.6 µM (active),
CCCCCCCCCCCSCC(=O)O,,9.61% (inactive)
O=CNNC=O,,-1.05% [at 95.1 µM] (inactive)
COc1cc(NC(C)CCCN)c2ncccc2c1 (stereo unspecified),12.7 µM (active),
CCCCCCCC/C=C\CCCCCCCC(=O)OCCO,72.2 µM (active),
CCN(CC)C(=O)/C(C#N)=C/c1cc(O)c(O)c([N+](=O)[O-])c1,,4.51% (inactive)
COc1cc(OC)c2ccc(=O)oc2c1,68.6 µM (active),
CC(=O)OCCC(C)CC(C)(C)C (stereo unspecified),,1.16% (inactive)
C=C(C)c1ccccc1,,-2.93% (inactive)
c1ccc(CNc2ncnc3c2ncn3C2CCCCO2)cc1 (stereo unspecified),61.1 µM (active),
Cc1c(C2(c3cc(Br)c(O)c(Br)c3C)OS(=O)(=O)c3ccccc32)cc(Br)c(O)c1Br,18.8 µM (active),
CC(=O)Oc1cccc(O)c1,,7.82% (inactive)
CO[C@@H]1[C@@H](OC)[C@H](C)[C@@](O)(CC(=O)O)O[C@H]1[C@H](C)[C@H]1O[C@@]2(CC[C@@](C)([C@H]3CC[C@@](C)([C@@H]4O[C@@H]([C@H]5O[C@](C)(O)[C@H](C)C[C@@H]5C)C[C@@H]4OC4C[C@H](OC)[C@@H](OC)[C@H](C)O4)O3)O2)C[C@H](O)[C@H]1C (stereo partly specified),0.211 µM (active),
Cc1cc(CCC(=O)OCCOCCOCCOC(=O)CCc2cc(C)c(O)c(C(C)(C)C)c2)cc(C(C)(C)C)c1O,23.7 µM (active),
